Source: ChEMBL document CHEMBL3988442, “University of Dundee, Small-Polar-MMV Screening Library” (2021)
For some assays here: Potency and affinity values are given separately.

Assays:
Set-up in all cases: scale not given: direction of the effect not stated beside the values
[1] = target: Protein translocase subunit SecA (Escherichia coli (strain K12)) (UniProt P10408); test: Assay to Identify E. coli SecA ATPase Inhibitors; type: functional; conditions: 30 µM
[2] = target: T1, Ubiquitin-activating enzyme e1, putative (Leishmania donovani (strain BPK282A1)) (UniProt E9BSI1); test: Leishmania donovani Ubiquitin Activating Enzyme (LdE1); type: functional; conditions: 30 µM
T1 sequence (whole entry): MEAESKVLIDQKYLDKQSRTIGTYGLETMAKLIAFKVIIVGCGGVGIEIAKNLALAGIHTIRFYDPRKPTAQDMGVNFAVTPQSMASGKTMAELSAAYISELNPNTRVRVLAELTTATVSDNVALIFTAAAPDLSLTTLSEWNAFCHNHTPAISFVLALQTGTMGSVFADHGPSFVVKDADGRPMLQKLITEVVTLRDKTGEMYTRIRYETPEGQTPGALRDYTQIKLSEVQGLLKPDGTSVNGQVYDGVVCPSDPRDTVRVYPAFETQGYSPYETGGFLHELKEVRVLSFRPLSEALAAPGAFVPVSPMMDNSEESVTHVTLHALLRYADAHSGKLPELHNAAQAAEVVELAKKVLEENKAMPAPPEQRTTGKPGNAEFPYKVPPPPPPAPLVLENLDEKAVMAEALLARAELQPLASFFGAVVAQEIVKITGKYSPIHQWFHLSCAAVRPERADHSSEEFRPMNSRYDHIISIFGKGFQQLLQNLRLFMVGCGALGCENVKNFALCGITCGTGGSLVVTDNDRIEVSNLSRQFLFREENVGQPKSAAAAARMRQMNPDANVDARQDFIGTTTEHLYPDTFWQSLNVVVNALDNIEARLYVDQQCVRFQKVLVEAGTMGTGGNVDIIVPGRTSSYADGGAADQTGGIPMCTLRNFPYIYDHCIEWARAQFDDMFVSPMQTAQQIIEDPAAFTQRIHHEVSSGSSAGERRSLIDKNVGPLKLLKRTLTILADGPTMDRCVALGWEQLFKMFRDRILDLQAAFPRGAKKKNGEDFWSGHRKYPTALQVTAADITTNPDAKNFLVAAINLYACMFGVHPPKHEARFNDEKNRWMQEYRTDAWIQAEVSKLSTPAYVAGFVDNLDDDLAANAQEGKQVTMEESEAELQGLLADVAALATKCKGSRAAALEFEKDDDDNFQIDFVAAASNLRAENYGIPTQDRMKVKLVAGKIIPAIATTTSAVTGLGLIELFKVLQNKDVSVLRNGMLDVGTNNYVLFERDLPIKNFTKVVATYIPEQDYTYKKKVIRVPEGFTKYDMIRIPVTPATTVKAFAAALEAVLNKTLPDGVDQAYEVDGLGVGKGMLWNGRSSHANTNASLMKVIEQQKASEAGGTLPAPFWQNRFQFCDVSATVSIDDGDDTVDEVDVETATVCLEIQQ

[3] = target: AMP-activated protein kinase, AMPK (Homo sapiens) (UniProt P54646+O43741+P54619+Q9UGJ0+Q9Y478+Q13131+Q9UGI9); test: AMP-dependent Kinase enzyme assay. An in vitro enzyme assay that detects ADP turnover that is directly proportional to AMPK activity. This uses naive AMPK that is activated during the assay with MK-8722; type: functional; conditions: 30 µM
[4] = target: Sialic acid-binding Ig-like lectin 9 (Homo sapiens) (UniProt Q9Y336); test: Hs-Siglec9 ALPHAscreen SOP 20170721; conditions: 10 µM
Trypanosoma cruzi = test: Trypanosoma cruzi phosphomannomutase and mannose-1-phosphate guanylyltransferase assay; type: functional; conditions: 10 µM
[5] = target: T2, Arginase-2, mitochondrial (Homo sapiens) (UniProt P78540); test: in vitro enzyme assay to detect the production of urea directly proportional to the activity of Arginase II; type: functional; conditions: 33.3 µM; further: in the data most compounds retested in dose-response had high values
T2 sequence (whole entry): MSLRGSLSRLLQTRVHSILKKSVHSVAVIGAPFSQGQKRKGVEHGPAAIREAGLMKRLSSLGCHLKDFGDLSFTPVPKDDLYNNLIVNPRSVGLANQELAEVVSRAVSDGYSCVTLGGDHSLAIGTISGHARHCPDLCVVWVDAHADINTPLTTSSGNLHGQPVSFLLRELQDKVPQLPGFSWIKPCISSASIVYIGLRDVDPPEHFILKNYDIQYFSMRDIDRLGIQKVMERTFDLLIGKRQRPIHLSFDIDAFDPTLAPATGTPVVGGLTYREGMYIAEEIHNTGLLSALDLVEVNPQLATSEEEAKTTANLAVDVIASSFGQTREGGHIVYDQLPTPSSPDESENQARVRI

[6] = target: T3, Proteasome subunit beta (Trypanosoma cruzi) (UniProt O96673); test: Trypanosoma cruzi proteasome chymotrypsin-like activity (TcProtChymo) assay.; further: in the data most compounds retested in dose-response had high values; type: functional; conditions: 9.37 µM
T3 sequence (whole entry): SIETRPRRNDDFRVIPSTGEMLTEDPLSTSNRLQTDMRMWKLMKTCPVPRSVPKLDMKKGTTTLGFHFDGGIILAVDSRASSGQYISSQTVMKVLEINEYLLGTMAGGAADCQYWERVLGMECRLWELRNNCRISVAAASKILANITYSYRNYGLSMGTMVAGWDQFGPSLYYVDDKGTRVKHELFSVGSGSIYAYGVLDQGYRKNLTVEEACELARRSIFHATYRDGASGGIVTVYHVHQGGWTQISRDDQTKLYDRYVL

Homo sapiens = species on record: Homo sapiens; test: To identify inhibition of the IFN signalling (Jak-Stat) pathway via expression of an eGFP reporter gene under the control of an IFN-stimulated response element (ISRE) containing MxA promoter.; type: functional; conditions: 30 µM
[7] = target: T4, Tyrosyl-tRNA synthetase, putative (Trypanosoma cruzi (strain CL Brener)) (UniProt Q4DSP6); test: Trypanosoma cruzi tyrosyl tRNA synthetase (TcYRS) _High Tyrosine SOP; type: functional; conditions: 30 µM; further: in the data most compounds retested in dose-response had high values
T4 sequence (whole entry): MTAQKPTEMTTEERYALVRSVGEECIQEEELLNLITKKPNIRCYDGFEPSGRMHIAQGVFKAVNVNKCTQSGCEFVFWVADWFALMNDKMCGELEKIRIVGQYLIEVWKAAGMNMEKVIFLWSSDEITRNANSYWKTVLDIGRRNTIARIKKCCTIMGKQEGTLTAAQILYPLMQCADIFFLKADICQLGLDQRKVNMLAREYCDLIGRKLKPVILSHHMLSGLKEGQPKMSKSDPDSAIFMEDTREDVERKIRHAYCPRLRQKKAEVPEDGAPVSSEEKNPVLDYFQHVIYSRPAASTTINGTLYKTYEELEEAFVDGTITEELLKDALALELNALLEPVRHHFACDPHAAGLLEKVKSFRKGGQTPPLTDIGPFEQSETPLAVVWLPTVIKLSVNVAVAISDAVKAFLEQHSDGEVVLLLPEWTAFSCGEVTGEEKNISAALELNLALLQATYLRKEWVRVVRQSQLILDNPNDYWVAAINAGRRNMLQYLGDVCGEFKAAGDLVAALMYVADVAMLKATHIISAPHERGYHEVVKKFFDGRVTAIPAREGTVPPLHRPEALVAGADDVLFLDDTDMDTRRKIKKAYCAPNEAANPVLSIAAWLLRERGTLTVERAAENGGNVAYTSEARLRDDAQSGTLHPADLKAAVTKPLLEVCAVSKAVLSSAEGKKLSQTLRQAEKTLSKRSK

[8] = target: T4, Tyrosyl-tRNA synthetase, putative (Trypanosoma cruzi (strain CL Brener)); test: Trypanosoma cruzi tyrosyl tRNA synthetase (TcYRS) SOP; type: functional; conditions: 30 µM
[9] = target: Chromo domain-containing protein 1 (Saccharomyces cerevisiae (strain ATCC 204508 / S288c) (Baker's yeast)) (UniProt P32657); test: ScCHD-1 Enzyme Inhibition Assay; type: functional; conditions: 30 µM; further: in the data most compounds retested in dose-response had high values
Chain of Chromo domain-containing protein 1 (Saccharomyces cerevisiae (strain ATCC 204508 / S288c) (Baker's yeast)) (P32657 whole entry, the tested form may be a part): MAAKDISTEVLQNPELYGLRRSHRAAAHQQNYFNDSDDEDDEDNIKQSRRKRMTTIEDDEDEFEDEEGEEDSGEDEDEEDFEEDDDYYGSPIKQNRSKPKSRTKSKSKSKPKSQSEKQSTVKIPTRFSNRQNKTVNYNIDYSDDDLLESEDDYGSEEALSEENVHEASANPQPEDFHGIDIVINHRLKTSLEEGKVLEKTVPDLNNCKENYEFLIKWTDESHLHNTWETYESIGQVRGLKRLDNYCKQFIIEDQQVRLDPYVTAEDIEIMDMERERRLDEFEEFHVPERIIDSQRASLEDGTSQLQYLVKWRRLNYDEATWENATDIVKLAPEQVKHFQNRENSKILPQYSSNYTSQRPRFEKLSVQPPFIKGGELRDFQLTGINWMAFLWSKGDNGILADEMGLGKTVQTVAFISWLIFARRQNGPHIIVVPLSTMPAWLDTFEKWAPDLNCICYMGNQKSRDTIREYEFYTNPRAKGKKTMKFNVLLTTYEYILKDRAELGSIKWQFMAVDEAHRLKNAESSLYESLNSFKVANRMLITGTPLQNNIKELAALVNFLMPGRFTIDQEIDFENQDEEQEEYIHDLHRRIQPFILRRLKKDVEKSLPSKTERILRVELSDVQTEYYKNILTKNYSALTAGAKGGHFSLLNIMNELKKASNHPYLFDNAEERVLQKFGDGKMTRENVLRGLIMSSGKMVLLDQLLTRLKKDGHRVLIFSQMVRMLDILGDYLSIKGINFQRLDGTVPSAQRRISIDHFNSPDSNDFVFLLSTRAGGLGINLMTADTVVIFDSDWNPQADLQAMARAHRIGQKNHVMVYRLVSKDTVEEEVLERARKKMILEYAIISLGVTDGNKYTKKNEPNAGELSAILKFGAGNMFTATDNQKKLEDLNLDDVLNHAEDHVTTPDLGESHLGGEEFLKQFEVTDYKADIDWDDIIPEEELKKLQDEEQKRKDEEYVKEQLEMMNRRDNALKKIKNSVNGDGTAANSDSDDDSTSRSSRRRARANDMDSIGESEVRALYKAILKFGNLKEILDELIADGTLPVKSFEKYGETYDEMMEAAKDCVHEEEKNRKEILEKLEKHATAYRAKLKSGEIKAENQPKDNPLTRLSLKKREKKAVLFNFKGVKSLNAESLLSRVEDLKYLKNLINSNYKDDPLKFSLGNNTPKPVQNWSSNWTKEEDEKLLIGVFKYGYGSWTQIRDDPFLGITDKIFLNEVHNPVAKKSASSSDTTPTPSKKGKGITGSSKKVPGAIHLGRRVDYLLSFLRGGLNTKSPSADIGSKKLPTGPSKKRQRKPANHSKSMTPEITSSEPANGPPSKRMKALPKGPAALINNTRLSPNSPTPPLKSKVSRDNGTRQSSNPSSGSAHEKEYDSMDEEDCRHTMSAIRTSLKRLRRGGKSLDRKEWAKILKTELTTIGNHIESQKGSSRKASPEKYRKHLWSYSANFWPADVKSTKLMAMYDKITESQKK

Chain of Protein translocase subunit SecA (Escherichia coli (strain K12)) (P10408 whole entry): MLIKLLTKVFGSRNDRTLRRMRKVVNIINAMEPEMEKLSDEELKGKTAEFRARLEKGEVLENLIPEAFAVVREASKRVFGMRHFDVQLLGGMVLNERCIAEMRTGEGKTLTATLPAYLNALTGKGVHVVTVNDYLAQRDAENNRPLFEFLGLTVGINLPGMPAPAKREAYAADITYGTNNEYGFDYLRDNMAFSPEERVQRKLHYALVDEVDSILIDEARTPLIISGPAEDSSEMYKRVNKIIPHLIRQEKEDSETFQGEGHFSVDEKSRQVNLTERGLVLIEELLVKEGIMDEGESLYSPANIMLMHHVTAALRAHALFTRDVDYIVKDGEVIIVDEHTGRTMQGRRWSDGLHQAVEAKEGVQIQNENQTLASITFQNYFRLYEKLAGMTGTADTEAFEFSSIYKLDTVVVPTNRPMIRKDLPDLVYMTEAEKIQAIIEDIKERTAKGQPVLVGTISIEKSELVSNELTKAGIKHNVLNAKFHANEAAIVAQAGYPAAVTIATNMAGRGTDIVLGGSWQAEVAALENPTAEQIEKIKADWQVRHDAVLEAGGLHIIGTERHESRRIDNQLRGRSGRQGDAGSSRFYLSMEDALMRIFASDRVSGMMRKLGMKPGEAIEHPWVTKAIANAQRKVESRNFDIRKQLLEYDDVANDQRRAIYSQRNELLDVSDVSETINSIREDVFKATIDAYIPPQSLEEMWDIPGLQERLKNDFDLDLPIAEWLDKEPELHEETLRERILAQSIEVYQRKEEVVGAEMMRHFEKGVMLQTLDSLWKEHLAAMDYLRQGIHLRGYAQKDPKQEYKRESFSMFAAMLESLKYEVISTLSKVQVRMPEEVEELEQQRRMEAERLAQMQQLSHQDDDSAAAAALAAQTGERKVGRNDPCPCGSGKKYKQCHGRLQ
Chain of Sialic acid-binding Ig-like lectin 9 (Homo sapiens) (Q9Y336 whole entry): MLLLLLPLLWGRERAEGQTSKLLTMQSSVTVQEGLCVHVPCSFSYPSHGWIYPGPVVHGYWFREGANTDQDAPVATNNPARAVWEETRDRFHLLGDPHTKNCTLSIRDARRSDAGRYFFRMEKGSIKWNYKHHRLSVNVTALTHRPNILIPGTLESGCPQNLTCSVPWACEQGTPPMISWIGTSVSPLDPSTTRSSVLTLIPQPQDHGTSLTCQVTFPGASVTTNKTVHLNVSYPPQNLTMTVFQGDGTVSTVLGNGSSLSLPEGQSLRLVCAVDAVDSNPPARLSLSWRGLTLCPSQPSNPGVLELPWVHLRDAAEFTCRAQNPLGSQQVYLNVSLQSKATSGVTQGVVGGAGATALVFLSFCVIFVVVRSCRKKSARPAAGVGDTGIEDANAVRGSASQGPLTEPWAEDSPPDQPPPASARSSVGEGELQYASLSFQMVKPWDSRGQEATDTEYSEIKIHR

Compound | Percent Effect [1] | Percent Effect [2] | Percent Effect [3] | Percent Effect [4] | Percent Effect (Trypanosoma cruzi) | Percent Effect [5] | Percent Effect [6] | Percent Effect (Homo sapiens) | Percent Effect [7] | Percent Effect [8] | Percent Effect [9]
CCc1ccc(S(=O)(=O)Nc2c(C)cccc2C(=O)O)s1 | -6.89% | 5.26% | -2.41% | 7.53% | 2.71% | -2.16% | 3.64% | -1.38% | 2.46% | 6.17% | 2.56%
Cc1c(I)cccc1C(=O)NCC1(CO)CC1 | -4.35% | 13.5% | -3.32% | 13.5% | 7.14% | 0.952% | 1.38% | -9.36% | 0.529% | 14.6% | -4.29%
CCCc1noc(CCC(=O)N2CCCC2c2noc(C3CC3)n2)n1 (configuration not stated) | -5.01% | 10.1% | 1.8% | 21.9% | -0.85% | 1.52% | -1.56% | 12% | 1.48% | 1.27% | -2.93%
O=C1CCC2(CCN(Cc3cc(F)cc(F)c3)CC2)CN1CCO | -6.11% | 4.17% | -0.613% | 0.944% | 1.85% | -24.7% | 9.12% | -8.34% | 3.16% | 10.3% | -0.52%
COCCN(C)C(=O)c1ccc(OC)cc1O | -7.04% | 0% | 0.346% | 2.75% | -4.17% | 2.4% | 18.2% | 8.7% | 4.17% | 8.64% | 3.68%
Cc1noc(CN(Cc2ccc3c(c2)OCO3)C2CCCC2)n1 | -1.22% | 10.8% | -9.58% | 6.53% | -1.04% | -12% | 6.67% | 29.7% | 3.45% | 3.7% | -9.8%
CC(C)c1nccn1C1CCCN(C(=O)c2cnc[nH]2)C1 (configuration not stated) | -5.4% | 10.5% | -5.59% | 16.2% | 5.32% | 0.719% | 10.1% | -0.618% | 5.42% | 16.1% | -3.38%
Cc1cccc(N2CCN(CCNC(=O)C(C)n3cncn3)CC2)c1 (configuration not stated) | -4.94% | 28.9% | -8.42% | -3.17% | 3.83% | -3.96% | 15% | 9.51% | 7.39% | 23.5% | -10.7%
COCC1c2c(cnn2C)CCN1Cc1ccoc1 (configuration not stated) | -4.26% | -2.7% | 3.57% | 2.05% | -1.95% | -1.67% | 0.0845% | -9.84% | 0.99% | 3.66% | 2.42%
Cc1csc2nc3n(c(=O)c12)CCN(C(=O)c1ccncc1)CC3 | -6.48% | 20.3% | 7.17% | -3.24% | 1.78% | -2.09% | 9.83% | 12.7% | 2.15% | 11.7% | -13.5%
O=C1[C@H]2CC[C@H](CN(S(=O)(=O)c3ccccc3)C2)N1Cc1cscn1 | -9.05% | 5.48% | 3.4% | -0.832% | -1.59% | -2.4% | -4.02% | 27.2% | -1.04% | -1.24% | 2.37%
O=C(O)c1cc2c(nc1O)CC(c1cccs1)CC2=O (configuration not stated) | -5.09% | 17.3% | -2.58% | -0.782% | -5.5% | -2.64% | 15.9% | -5.05% | 2.12% | -20.5% | -9.66%
CS(=O)(=O)NCC(=O)NC1CCc2nccn2C1 (configuration not stated) | 0.138% | 5.33% | -3.96% | -2.36% | -7.69% | 1.56% | 12.7% | 2.1% | 4.92% | 8.64% | -13.2%
CC(C)c1nn(C)c(N2CCOCC2)c1CNC(C)c1cccs1 (configuration not stated) | -3.9% | -13.2% | -6.19% | -4.57% | -2.71% | -1.08% | 1.44% | -28.8% | 11.3% | 18.5% | -4.62%
Cc1nn(CC(=O)N2CCCCC2Cn2cccn2)c(C)c1Cl (configuration not stated) | -2.25% | 2.7% | 0.616% | -1.03% | -4.3% | 2.92% | 14.4% | 7.18% | 1.98% | 13.4% | -2.37%
O=S(=O)(NCC1CCOc2ccccc2C1)N1CCOCC1 (configuration not stated) | -5.96% | 15.6% | 1.72% | 13.8% | 3.83% | -1.38% | 11.8% | 6.21% | 3.23% | 13.6% | 1.35%
O=C1N(c2ccc(Br)cc2)Cc2nc(=O)[nH]n21 | -6.3% | 22.7% | -2.95% | 0.772% | 1.38% | -1.58% | 4.44% | 7.62% | 5.29% | 15.4% | -11.8%
COC(=O)c1ccc(N2CCN(CCN3CCOCC3)C(C)C2)cc1 (configuration not stated) | -7.58% | 15.8% | -5.32% | 3.41% | -0.467% | -1.8% | 2.96% | -10.7% | 7.39% | 13.6% | -4.27%
O=C(NCc1ccccn1)[C@@H]1CCO[C@@H]2CCN(Cc3ccoc3)C[C@H]21 | -4.59% | 8.11% | 7.22% | -2.83% | -3.03% | 0.955% | 17.5% | 3.21% | 4.32% | 15.4% | -2.07%
CCc1nc2n(n1)CC(NCC(=O)Nc1nccs1)CC2 (configuration not stated) | -2.54% | -2.53% | -11.6% | -5.43% | -5.95% | -1.9% | -0.737% | 15.1% | 2.46% | -8.86% | -2.63%
CC(C)c1nccn1C1CCCN(C(=O)c2ccc3c(c2)OCO3)C1 (configuration not stated) | 1.45% | -2.6% | 7.64% | -5.54% | 1.27% | 5.26% | 3.96% | 9.94% | 0% | -2.35% | -9.35%
Cc1cnn(C2CCCN(C(=O)C3=NN(C)C(=O)CC3)C2)c1 (configuration not stated) | -6.81% | 21.6% | -15.8% | 11.8% | 8.4% | 3.21% | 15.7% | 2.98% | 8.37% | 13.6% | -12.6%
